Results from PubChem BioAssay AID1159580 (chemical genetic matrix, 2015).
In all, about 5,500 compounds went through this assay and about 2,000 (36%) were called active. About 18% were inconclusive and are not listed. The list shows a part of the results. Unmarked numbers belong to inactive results. Rule as the data show it: active = normalized growth mostly below about 0.91 (no sharp cut-off); inconclusive = no clear call, values can overlap the other calls; inactive = mostly above about 0.92.

Experiment: chemical genetic growth profiling, strain panel (AID 1159580);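 also: tested at 20 µM; growth read once vehicle control cultures reached saturation at 30 °C; 1 = growth at the plate median or of vehicle wells; lower values mean less growth of the strain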
Conditions: growth OD

For CN1C2CCC1CC(OC(c1ccccc1)c1ccccc1)C2 (stereo not given), the normalized growth (S. cerevisiae deletion strains, locus YJR043C, strain POL32, hits give low values) was 0.95, the normalized growth (S. cerevisiae deletion strains, locus YJR075W, strain HOC1, hits give low values) was 0.847 (active) and the normalized growth (S. cerevisiae deletion strains, locus YKL009W, strain mrt4, hits give low values) was 0.918. It also gave a normalized growth (S. cerevisiae deletion strains, locus YKL068W, hits give low values) of 0.986, a normalized growth (S. cerevisiae deletion strains, locus YKL085W, strain MDH1 (second series), hits give low values) of 0.978 and a normalized growth (S. cerevisiae deletion strains, locus YKL085W, strain MDH1, hits give low values) of 0.978. For the same molecule, the normalized growth (S. cerevisiae deletion strains, locus YKL160W, strain elf1, hits give low values) was 1, the normalized growth (S. cerevisiae deletion strains, locus YKR001C, strain vps1, hits give low values) was 0.926 and the normalized growth (S. cerevisiae deletion strains, locus YKR026C, strain gcn3, hits give low values) was 0.972. It also gave a normalized growth (S. cerevisiae deletion strains, locus YKR091W, strain srl3, hits give low values) of 0.971, a normalized growth (S. cerevisiae deletion strains, locus YLL001W, strain dnm1, hits give low values) of 1.01 and a normalized growth (S. cerevisiae deletion strains, locus YLL026W, hits give low values) of 0.991. It also gave a normalized growth (S. cerevisiae deletion strains, locus YLL041C, strain sdh2, hits give low values) of 0.995, a normalized growth (S. cerevisiae deletion strains, locus YLR027C, strain aat2, hits give low values) of 0.989 and a normalized growth (S. cerevisiae deletion strains, locus YLR039C, strain RIC1, hits give low values) of 0.795. The normalized growth (S. cerevisiae deletion strains, locus YLR058C, strain SHM2, hits give low values) was 0.91, the normalized growth (S. cerevisiae deletion strains, locus YLR102C, strain apc9, hits give low values) was 0.996 and the normalized growth (S. cerevisiae deletion strains, locus YLR221C, strain rsa3, hits give low values) was 0.985. For the same molecule, the normalized growth (S. cerevisiae deletion strains, locus YLR258W, strain gsy2, hits give low values) was 0.982, the normalized growth (S. cerevisiae deletion strains, locus YLR262C, strain YPT6 (second series), hits give low values) was 1.04 and the normalized growth (S. cerevisiae deletion strains, locus YLR262C, strain YPT6, hits give low values) was 0.647. For the same molecule, the normalized growth (S. cerevisiae deletion strains, locus YLR268W, strain sec22, hits give low values) was 0.96, the normalized growth (S. cerevisiae deletion strains, locus YLR320W, strain mms22, hits give low values) was 0.951 and the normalized growth (S. cerevisiae deletion strains, locus YLR330W, strain CHS5, hits give low values) was 0.809 (active). For the same molecule, the normalized growth (S. cerevisiae deletion strains, locus YLR342W, strain FKS1 (second series), hits give low values) was 0.842, the normalized growth (S. cerevisiae deletion strains, locus YLR342W, strain FKS1, hits give low values) was 0.997 and the normalized growth (S. cerevisiae deletion strains, locus YLR357W, strain rsc2, hits give low values) was 0.958. The normalized growth (S. cerevisiae deletion strains, locus YLR370C, strain arc18, hits give low values) was 0.987, the normalized growth (S. cerevisiae deletion strains, locus YLR371W, strain rom2, hits give low values) was 0.969 and the normalized growth (S. cerevisiae deletion strains, locus YLR384C, strain iki3, hits give low values) was 0.999. The normalized growth (S. cerevisiae deletion strains, locus YLR418C, strain cdc73, hits give low values) was 0.814 (active), the normalized growth (S. cerevisiae deletion strains, locus YML016C, strain PPZ1, hits give low values) was 0.981 and the normalized growth (S. cerevisiae deletion strains, locus YML032C, strain rad52, hits give low values) was 0.979. For the same molecule, the normalized growth (S. cerevisiae deletion strains, locus YML120C, strain ndi1, hits give low values) was 0.985, the normalized growth (S. cerevisiae deletion strains, locus YML124C, strain tub3, hits give low values) was 0.993 and the normalized growth (S. cerevisiae deletion strains, locus YMR058W, strain fet3, hits give low values) was 0.978. For the same molecule, the normalized growth (S. cerevisiae deletion strains, locus YMR078C, strain ctf18, hits give low values) was 0.954, the normalized growth (S. cerevisiae deletion strains, locus YMR125W, strain sto1, hits give low values) was 0.963 and the normalized growth (S. cerevisiae deletion strains, locus YMR129W, hits give low values) was 0.984. It also gave a normalized growth (S. cerevisiae deletion strains, locus YMR205C, strain PFK2, hits give low values) of 0.969, a normalized growth (S. cerevisiae deletion strains, locus YMR223W, strain ubp8, hits give low values) of 0.948 and a normalized growth (S. cerevisiae deletion strains, locus YMR231W, strain pep5, hits give low values) of 1. The normalized growth (S. cerevisiae deletion strains, locus YMR263W, strain SAP30, hits give low values) was 1, the normalized growth (S. cerevisiae deletion strains, locus YMR307W, strain GAS1, hits give low values) was 0.807 and the normalized growth (S. cerevisiae deletion strains, locus YNL067W, strain RPL9B, hits give low values) was 0.898. For the same molecule, the normalized growth (S. cerevisiae deletion strains, locus YNL071W, strain lat1, hits give low values) was 0.964, the normalized growth (S. cerevisiae deletion strains, locus YNL128W, strain TEP1, hits give low values) was 0.925 and the normalized growth (S. cerevisiae deletion strains, locus YNL175C, strain NOP13, hits give low values) was 1.03. For the same molecule, the normalized growth (S. cerevisiae deletion strains, locus YNL197C, strain WHI3, hits give low values) was 1.03, the normalized growth (S. cerevisiae deletion strains, locus YNL209W, strain ssb2, hits give low values) was 0.981 and the normalized growth (S. cerevisiae deletion strains, locus YNL224C, strain SQS1, hits give low values) was 1.01. For the same molecule, the normalized growth (S. cerevisiae deletion strains, locus YNL233W, strain BNI4, hits give low values) was 0.766 (active), the normalized growth (S. cerevisiae deletion strains, locus YNL248C, strain rpa49, hits give low values) was 0.969 and the normalized growth (S. cerevisiae deletion strains, locus YNL250W, strain rad50, hits give low values) was 0.971. For the same molecule, the normalized growth (S. cerevisiae deletion strains, locus YNL271C, strain bni1, hits give low values) was 0.967, the normalized growth (S. cerevisiae deletion strains, locus YNL298W, strain CLA4, hits give low values) was 0.95 and the normalized growth (S. cerevisiae deletion strains, locus YNL307C, strain MCK1, hits give low values) was 0.91. The normalized growth (S. cerevisiae deletion strains, locus YNL322C, strain KRE1 (second series), hits give low values) was 0.98, the normalized growth (S. cerevisiae deletion strains, locus YNL322C, strain KRE1, hits give low values) was 0.973 and the normalized growth (S. cerevisiae deletion strains, locus YNR049C, strain mso1, hits give low values) was 0.984. The normalized growth (S. cerevisiae deletion strains, locus YNR052C, strain pop2, hits give low values) was 0.972, the normalized growth (S. cerevisiae deletion strains, locus YOL006C, strain TOP1, hits give low values) was 0.597 and the normalized growth (S. cerevisiae deletion strains, locus YOL012C, strain htz1) was 1. It also gave a normalized growth (S. cerevisiae deletion strains, locus YOL147C, strain pex11, hits give low values) of 0.985, a normalized growth (S. cerevisiae deletion strains, locus YOR001W, strain rrp6, hits give low values) of 0.99 and a normalized growth (S. cerevisiae deletion strains, locus YOR061W, strain CKA2, hits give low values) of 0.979. For the same molecule, the normalized growth (S. cerevisiae deletion strains, locus YOR069W, strain VPS5, hits give low values) was 0.971, the normalized growth (S. cerevisiae deletion strains, locus YOR070C, strain gyp1, hits give low values) was 0.989 and the normalized growth (S. cerevisiae deletion strains, locus YOR080W, strain dia2, hits give low values) was 0.989. For the same molecule, the normalized growth (S. cerevisiae deletion strains, locus YOR083W, strain WHI5 (second series), hits give low values) was 0.998, the normalized growth (S. cerevisiae deletion strains, locus YOR083W, strain WHI5, hits give low values) was 0.998 and the normalized growth (S. cerevisiae deletion strains, locus YOR106W, strain vam3, hits give low values) was 1. For the same molecule, the normalized growth (S. cerevisiae deletion strains, locus YOR136W, strain idh2, hits give low values) was 0.972, the normalized growth (S. cerevisiae deletion strains, locus YOR144C, strain elg1, hits give low values) was 0.993 and the normalized growth (S. cerevisiae deletion strains, locus YOR184W, strain ser1, hits give low values) was 0.774 (active). The normalized growth (S. cerevisiae deletion strains, locus YOR265W, strain rbl2, hits give low values) was 0.988, the normalized growth (S. cerevisiae deletion strains, locus YOR270C, strain vph1, hits give low values) was 0.943 and the normalized growth (S. cerevisiae deletion strains, locus YOR290C, strain snf2, hits give low values) was 0.967. For the same molecule, the normalized growth (S. cerevisiae deletion strains, locus YOR316C, strain cot1, hits give low values) was 0.986, the normalized growth (S. cerevisiae deletion strains, locus YPL051W, strain arl3, hits give low values) was 0.995 and the normalized growth (S. cerevisiae deletion strains, locus YPL078C, strain atp4, hits give low values) was 0.998. The normalized growth (S. cerevisiae deletion strains, locus YPL106C, strain sse1, hits give low values) was 0.912, the normalized growth (S. cerevisiae deletion strains, locus YPL240C, strain hsp82, hits give low values) was 0.995 and the normalized growth (S. cerevisiae deletion strains, locus YPL241C, strain CIN2, hits give low values) was 0.999. It also gave a normalized growth (S. cerevisiae deletion strains, locus YPR119W, strain clb2, hits give low values) of 0.973, a normalized growth (S. cerevisiae deletion strains, locus YPR141C, strain kar3, hits give low values) of 0.966 and a normalized growth (S. cerevisiae deletion strains, locus YPR163C, strain tif3, hits give low values) of 0.952. For the same molecule, the normalized growth (S. cerevisiae deletion strains, locus YPR167C, strain met16, hits give low values) was 0.965, the normalized growth (S. cerevisiae deletion strains, strain wtn01, hits give low values) was 0.977 and the normalized growth (S. cerevisiae strains, strain wild type, hits give low values) was 0.882 (active).
